From PubChem BioAssay (EPA / NIEHS)
Calls of active or inactive are those of the source. Rule for the calls: active = hit-call score of the fitted dose curve at least 0.9, where 1 is the maximum; inactive = score below 0.9.

How the values were obtained:
[1] = ATG_ISRE_CIS: Attagene CIS-FACTORIAL HepG2 Assay for human Interferon Regulatory Factor 1 (IRF1) binding to an Interferon-Stimulated Response Element (ISRE) (AID 2282948); details: HepG2 ISRE cis-reporter (Attagene), mRNA transcription readout; actives raise or lower the signal
Method in brief: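 Transiently transfected HepG2 cells carrying cis-element reporter units, dosed 24 hours. Reporter mRNA quantified by RT-PCR, fluorescent primer extension, HpaI digestion and capillary electrophoresis. Bidirectional fitting relative to DMSO.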

[2] = ATG_M_32_CIS: Attagene CIS-FACTORIAL HepG2 Assay for M32 Transcription Factor (Internal Marker) (AID 2282949); details: HepG2 Attagene cis-factorial M32 reporter, mRNA; actives raise or lower the signal;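 note: background control marker of the multiplexed CIS panel rather than a real target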
Method in brief: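 HepG2 cells transiently transfected with multiplexed cis-regulated reporter units, dosed 24 h. Reporter mRNA quantified by RT-PCR, 6-FAM labelling, HpaI digestion and capillary electrophoresis; bidirectional fit vs DMSO.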

[3] = ATG_M_06_CIS: Attagene CIS-FACTORIAL HepG2 Assay for M06 Transcription Factor (Internal Marker) (AID 2282950); details: HepG2 Attagene CIS-FACTORIAL M06 internal marker reporter; actives raise or lower the signal
Method in brief: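 Measured 24 h post-dosing in transiently transfected HepG2 cells, this internal-marker endpoint reports reporter mRNA via RT-PCR with fluorescent primer extension and capillary electrophoresis. DMSO served as negative control and baseline for bidirectional fitting.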

[4] = molecular target: Hypoxia-inducible factor 1-alpha (Homo sapiens) (UniProt Q16665); assay: ATG_HIF1a_CIS: Attagene CIS-FACTORIAL HepG2 Assay for human Hypoxia Inducible Factor 1 (HIF1A) (AID 2282951); details: HepG2 Attagene cis-factorial HIF1a reporter transcription; actives raise or lower the signal
Sequence of Hypoxia-inducible factor 1-alpha (Homo sapiens) (Q16665 whole entry, looked up): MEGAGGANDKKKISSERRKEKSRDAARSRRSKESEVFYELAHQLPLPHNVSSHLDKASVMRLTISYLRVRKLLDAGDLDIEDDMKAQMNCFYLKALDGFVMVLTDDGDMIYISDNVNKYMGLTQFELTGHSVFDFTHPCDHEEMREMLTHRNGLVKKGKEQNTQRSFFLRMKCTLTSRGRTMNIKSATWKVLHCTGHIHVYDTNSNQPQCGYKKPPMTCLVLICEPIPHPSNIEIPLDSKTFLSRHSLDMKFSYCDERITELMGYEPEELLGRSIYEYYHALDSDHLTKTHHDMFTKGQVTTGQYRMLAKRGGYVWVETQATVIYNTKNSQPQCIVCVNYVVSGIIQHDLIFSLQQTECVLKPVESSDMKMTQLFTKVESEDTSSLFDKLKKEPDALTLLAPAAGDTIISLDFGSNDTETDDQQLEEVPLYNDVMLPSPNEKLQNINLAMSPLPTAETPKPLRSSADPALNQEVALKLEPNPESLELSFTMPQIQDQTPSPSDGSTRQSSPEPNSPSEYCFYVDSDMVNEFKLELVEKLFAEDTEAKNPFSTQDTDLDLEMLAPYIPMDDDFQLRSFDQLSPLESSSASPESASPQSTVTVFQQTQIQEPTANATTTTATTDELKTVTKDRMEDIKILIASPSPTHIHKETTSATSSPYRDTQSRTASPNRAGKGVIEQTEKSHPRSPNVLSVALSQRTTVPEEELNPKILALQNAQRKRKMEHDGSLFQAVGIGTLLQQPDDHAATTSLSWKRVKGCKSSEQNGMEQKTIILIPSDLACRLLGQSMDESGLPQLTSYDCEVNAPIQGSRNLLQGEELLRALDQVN
Method in brief: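 Activity is fitted in both directions relative to DMSO. Reporter transcripts are read by RT-PCR, fluorescent primer extension and capillary electrophoresis after 24 h chemical treatment. The cells are HepG2 carrying transiently transfected cis-element-driven reporter units responding to endogenous factors.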

[5] = molecular target: Hepatocyte nuclear factor 6 (Homo sapiens) (UniProt Q9UBC0); assay: ATG_HNF6_CIS: Attagene CIS-FACTORIAL HepG2 Assay for human Hepatocyte Nuclear Factor 6 (HNF6) (AID 2282952); details: HepG2 Attagene cis-factorial HNF6 reporter transcription; actives raise or lower the signal
Sequence of Hepatocyte nuclear factor 6 (Homo sapiens) (Q9UBC0 whole entry, looked up): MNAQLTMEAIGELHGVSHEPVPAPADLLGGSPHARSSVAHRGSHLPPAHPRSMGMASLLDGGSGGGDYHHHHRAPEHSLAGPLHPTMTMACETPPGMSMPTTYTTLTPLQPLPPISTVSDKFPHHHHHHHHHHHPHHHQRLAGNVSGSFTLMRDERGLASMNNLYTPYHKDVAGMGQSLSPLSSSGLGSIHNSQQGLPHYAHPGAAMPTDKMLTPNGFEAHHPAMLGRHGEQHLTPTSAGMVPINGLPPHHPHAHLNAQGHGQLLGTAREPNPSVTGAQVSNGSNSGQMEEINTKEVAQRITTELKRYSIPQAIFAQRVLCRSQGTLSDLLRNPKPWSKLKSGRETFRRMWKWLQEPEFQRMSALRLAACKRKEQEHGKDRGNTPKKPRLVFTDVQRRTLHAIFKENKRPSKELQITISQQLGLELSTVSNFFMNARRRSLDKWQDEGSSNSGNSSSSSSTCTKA
Method in brief: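 Transiently transfected HepG2 cells expressing cis-regulated reporter transcription units were exposed to chemical for 24 h in a 24-well format. Reporter transcript abundance was determined by fluorescence capillary electrophoresis.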

[6] = molecular target: Heat shock factor protein 1 (Homo sapiens) (UniProt Q00613); assay: ATG_HSE_CIS: Attagene CIS-FACTORIAL HepG2 Assay for human Heat Shock Transcription Factor 1 (HSE) (AID 2282953); details: HepG2 HSE cis-reporter, Attagene RNA transcription; actives raise or lower the signal
Sequence of Heat shock factor protein 1 (Homo sapiens) (Q00613 whole entry, looked up): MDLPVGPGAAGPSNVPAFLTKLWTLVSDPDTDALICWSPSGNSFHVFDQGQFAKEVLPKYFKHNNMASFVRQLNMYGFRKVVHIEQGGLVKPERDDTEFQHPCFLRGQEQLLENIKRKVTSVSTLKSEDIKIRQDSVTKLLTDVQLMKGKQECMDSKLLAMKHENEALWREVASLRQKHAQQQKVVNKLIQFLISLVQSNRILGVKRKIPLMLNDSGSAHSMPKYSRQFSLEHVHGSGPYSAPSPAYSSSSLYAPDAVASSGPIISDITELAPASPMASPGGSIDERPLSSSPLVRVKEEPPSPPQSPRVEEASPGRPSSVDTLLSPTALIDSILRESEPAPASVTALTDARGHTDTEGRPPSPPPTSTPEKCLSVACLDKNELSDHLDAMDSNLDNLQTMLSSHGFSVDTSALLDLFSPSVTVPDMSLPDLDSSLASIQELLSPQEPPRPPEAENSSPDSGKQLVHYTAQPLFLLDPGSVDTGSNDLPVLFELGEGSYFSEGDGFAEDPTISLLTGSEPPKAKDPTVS
Method in brief: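 Reporter mRNA induction in HepG2 is measured 24 h after dosing, using transiently transfected multiplexed cis-regulated reporter units. Signal comes from capillary electrophoresis of labelled RT-PCR products, with DMSO as negative control.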

[7] = ATG_MRE_CIS: Attagene CIS-FACTORIAL HepG2 Assay for human Metal Responsive Element (MRE) (AID 2282954); details: HepG2 MRE cis-reporter transcription, Attagene multiplex; actives raise or lower the signal
Method in brief: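 Transient MRTU transfection of HepG2 (FuGene 6); 24 h dosing; total RNA → oligo(dT) RT, PCR, 6-FAM primer extension, HpaI cut, CE. Bidirectional fit vs DMSO.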

[8] = molecular target: Paired box protein Pax-6 (Homo sapiens) (UniProt P26367); assay: ATG_Pax6_CIS: Attagene CIS-FACTORIAL HepG2 Assay for human Paired Box 6 (PAX6) (AID 2282956); details: HepG2 CIS-FACTORIAL PAX6 reporter transcription, RNA readout; actives raise or lower the signal
Sequence of Paired box protein Pax-6 (Homo sapiens) (P26367 whole entry, looked up): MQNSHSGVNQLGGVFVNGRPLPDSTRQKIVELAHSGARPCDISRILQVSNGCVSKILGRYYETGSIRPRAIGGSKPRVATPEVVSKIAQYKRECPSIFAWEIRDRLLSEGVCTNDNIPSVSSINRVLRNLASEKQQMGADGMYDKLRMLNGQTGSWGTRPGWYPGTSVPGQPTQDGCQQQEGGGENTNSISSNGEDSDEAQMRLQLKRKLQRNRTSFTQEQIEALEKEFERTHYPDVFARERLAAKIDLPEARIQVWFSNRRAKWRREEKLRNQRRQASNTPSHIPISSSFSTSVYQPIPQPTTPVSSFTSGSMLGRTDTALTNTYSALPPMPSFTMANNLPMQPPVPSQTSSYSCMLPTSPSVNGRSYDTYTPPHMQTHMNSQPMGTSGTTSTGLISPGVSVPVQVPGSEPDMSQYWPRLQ
Method in brief: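 HepG2 cells transiently transfected with cis-promoter-driven multiplexed reporter units sensing endogenous transcription factor activity; 24 h chemical exposure. Reporter mRNA quantified by RT-PCR, 6-FAM labelling, HpaI digestion and capillary electrophoresis; bidirectional fit versus DMSO baseline.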

[9] = ATG_PXRE_CIS: Attagene CIS-FACTORIAL HepG2 Assay for human Pregnane X Receptor Element (PXRE) (AID 2282957); details: HepG2 Attagene CIS-FACTORIAL PXRE reporter, mRNA; actives raise or lower the signal
Method in brief: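 Cis-element reporter mRNA in human hepatoma HepG2 cells is measured 24 h post-dosing by RT-PCR, primer-extension labeling and capillary electrophoresis; gain or loss of signal is fitted relative to DMSO.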

[10] = ATG_PPRE_CIS: Attagene CIS-FACTORIAL HepG2 Assay for human Peroxisome Proliferator-activated Response Element (PPRE) (AID 2282958); details: HepG2 PPRE cis-element reporter, Attagene transcription factor profiling; actives raise or lower the signal
Method in brief: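 Endogenous PPRE-driven transcription is measured in HepG2 cells carrying transfected multi-reporter constructs. Reporter transcripts are quantified by RT-PCR, HpaI digestion and capillary electrophoresis 24 h after dosing. DMSO baseline, bidirectional fit.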

[11] = ATG_RORE_CIS: Attagene CIS-FACTORIAL HepG2 Assay for human RAR-related Orphan Receptor Element (RORE) (AID 2282959); details: HepG2 Attagene cis-factorial RORE reporter, mRNA; actives raise or lower the signal
Method in brief: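 RORE reporter transcripts reflecting endogenous factor activity were read after 24 h compound exposure of transfected HepG2 cells, using reverse transcription, PCR, fluorescent labelling and capillary electrophoresis sizing. Gain or loss fitted against DMSO.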

[12] = ATG_Sox_CIS: Attagene CIS-FACTORIAL HepG2 Assay for human SRY-box transcription factor (SOX) (AID 2282960); details: HepG2 Attagene cis-factorial SOX reporter, mRNA; actives raise or lower the signal
Method in brief: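 Reporter transcripts, measured by RT-PCR and capillary electrophoresis of labelled fragments, report endogenous SOX transcription factor activity. Transiently transfected human HepG2 cells receive chemical for 24 h; changes in either direction are fitted relative to DMSO.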

[13] = molecular target: Transcription factor Sp1 (Homo sapiens) (UniProt P08047); assay: ATG_Sp1_CIS: Attagene CIS-FACTORIAL HepG2 Assay for human Specificity Protein 1 (Sp1) (AID 2282961); details: HepG2 Sp1 cis-reporter transcription, actives raise or lower the signal
Sequence of Transcription factor Sp1 (Homo sapiens) (P08047 whole entry, looked up): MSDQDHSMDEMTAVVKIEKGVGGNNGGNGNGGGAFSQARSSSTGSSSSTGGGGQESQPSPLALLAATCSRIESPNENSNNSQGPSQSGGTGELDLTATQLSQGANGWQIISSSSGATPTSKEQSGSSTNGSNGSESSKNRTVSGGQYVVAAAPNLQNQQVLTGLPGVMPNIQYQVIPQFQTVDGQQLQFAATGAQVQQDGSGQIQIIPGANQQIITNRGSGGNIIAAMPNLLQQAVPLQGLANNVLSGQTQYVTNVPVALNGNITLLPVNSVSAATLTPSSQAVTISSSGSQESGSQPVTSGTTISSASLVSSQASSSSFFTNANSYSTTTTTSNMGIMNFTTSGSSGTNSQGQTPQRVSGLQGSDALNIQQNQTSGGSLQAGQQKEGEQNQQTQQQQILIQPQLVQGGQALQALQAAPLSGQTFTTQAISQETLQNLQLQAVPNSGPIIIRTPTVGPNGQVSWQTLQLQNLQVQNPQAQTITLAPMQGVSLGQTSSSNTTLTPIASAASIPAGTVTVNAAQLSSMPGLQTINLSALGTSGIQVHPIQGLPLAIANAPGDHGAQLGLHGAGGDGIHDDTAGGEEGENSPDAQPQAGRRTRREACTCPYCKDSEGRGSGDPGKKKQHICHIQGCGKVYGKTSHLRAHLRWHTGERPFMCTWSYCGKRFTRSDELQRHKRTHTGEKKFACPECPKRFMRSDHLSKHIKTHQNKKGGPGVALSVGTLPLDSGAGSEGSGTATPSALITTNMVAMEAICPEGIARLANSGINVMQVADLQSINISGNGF
Method in brief: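 Read-out is reporter transcript level, measured by RT-PCR and fluorescent capillary electrophoresis after 24 h chemical treatment. System: transiently transfected HepG2 cells reporting endogenous transcription factor activity; gain or loss fitted against DMSO baseline.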

[14] = ATG_SREBP_CIS: Attagene CIS-FACTORIAL HepG2 Assay for human Sterol Regulatory Element Binding (SREBP) (AID 2282962); details: HepG2 Attagene cis-factorial SREBP reporter, mRNA; actives raise or lower the signal
Method in brief: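 HepG2 cells transiently transfected with multiplexed cis-promoter reporter units sensing endogenous transcription factors; reporter mRNA measured 24 h after dosing by RT-PCR, 6-FAM labeling, HpaI digestion and capillary electrophoresis. Bidirectional fit versus DMSO.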

[15] = molecular target: Signal transducer and activator of transcription 3 (Homo sapiens) (UniProt P40763); assay: ATG_STAT3_CIS: Attagene CIS-FACTORIAL HepG2 Assay for human Signal Transducer and Activator of Transcription 3 (STAT3) (AID 2282963); details: HepG2, Attagene cis-factorial STAT3 reporter transcription; actives raise or lower the signal
Sequence of Signal transducer and activator of transcription 3 (Homo sapiens) (P40763 whole entry, looked up): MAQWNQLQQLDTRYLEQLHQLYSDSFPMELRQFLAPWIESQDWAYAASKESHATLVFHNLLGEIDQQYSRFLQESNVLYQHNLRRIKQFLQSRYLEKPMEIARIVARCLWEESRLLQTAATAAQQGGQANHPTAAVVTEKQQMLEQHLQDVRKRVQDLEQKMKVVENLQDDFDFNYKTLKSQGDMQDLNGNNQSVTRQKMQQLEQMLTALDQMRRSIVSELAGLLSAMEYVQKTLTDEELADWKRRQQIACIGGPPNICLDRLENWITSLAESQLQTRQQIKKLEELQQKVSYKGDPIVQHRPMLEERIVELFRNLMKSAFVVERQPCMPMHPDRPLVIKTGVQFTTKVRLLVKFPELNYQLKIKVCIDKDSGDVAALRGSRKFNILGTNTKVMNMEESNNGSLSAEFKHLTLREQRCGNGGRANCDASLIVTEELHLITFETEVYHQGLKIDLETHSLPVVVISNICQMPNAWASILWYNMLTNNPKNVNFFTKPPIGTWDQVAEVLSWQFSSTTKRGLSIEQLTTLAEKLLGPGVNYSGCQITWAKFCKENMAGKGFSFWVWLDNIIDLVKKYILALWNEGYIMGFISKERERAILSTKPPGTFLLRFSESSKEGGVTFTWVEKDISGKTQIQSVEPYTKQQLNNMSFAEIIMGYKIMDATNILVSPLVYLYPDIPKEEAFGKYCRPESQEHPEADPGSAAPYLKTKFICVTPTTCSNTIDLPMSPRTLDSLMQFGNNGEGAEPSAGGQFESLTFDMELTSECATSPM
Method in brief: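 Endogenous STAT3-responsive cis-element activity was read in transiently transfected HepG2 cells after 24 h treatment. Reporter transcripts were quantified via RT-PCR and capillary electrophoresis, with DMSO as negative control and bidirectional curve fitting.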

[16] = ATG_TA_CIS: Attagene CIS-FACTORIAL HepG2 Assay for human TA Basal Promoter (AID 2282964); details: HepG2 Attagene CIS-factorial TA basal promoter reporter; actives raise or lower the signal
Method in brief: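 Cis-factorial format in HepG2: reporters report endogenous factors, not chimeric Gal4 fusions. After 24 h treatment, reporter transcripts were measured by RT-PCR-capillary electrophoresis fluorescence, analysed bidirectionally versus DMSO.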

[17] = ATG_TCF_b_cat_CIS: Attagene CIS-FACTORIAL HepG2 Assay for human T-Cell-Factor with beta-catenin (TCF/b-cat) (AID 2282965); details: HepG2 TCF/beta-catenin cis-reporter transcription, actives raise or lower the signal
Method in brief: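 Measured: reporter mRNA in HepG2 transiently transfected with cis-promoter reporter units, 24 h after chemical addition. Fitting was bidirectional, DMSO as negative control.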

[18] = ATG_TAL_CIS: Attagene CIS-FACTORIAL HepG2 Assay for human TAL Basal Promoter (AID 2282966); details: HepG2 Attagene cis-factorial TAL promoter reporter; actives raise or lower the signal;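 note: background control endpoint measuring basal TAL promoter reporter mRNA not a specific factor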
Method in brief: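 In this cell-based multiplex, HepG2 liver cells bearing cis-promoter reporter constructs are dosed for 24 hours. Total RNA is reverse-transcribed and amplified, labelled fragments are sized by capillary electrophoresis, and signal changes are fitted bidirectionally versus DMSO.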

[19] = ATG_TGFb_CIS: Attagene CIS-FACTORIAL HepG2 Assay for human Transforming Growth Factor (TGF) (AID 2282967); details: HepG2 Attagene CIS TGFb reporter, mRNA transcription; actives raise or lower the signal
Method in brief: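 Multiplexed cis-reporter HepG2 system, 24 h treatment; mRNA induction read by fluorescence after RT-PCR and CE; DMSO negative control, bidirectional curve fitting.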

[20] = ATG_PBREM_CIS: Attagene CIS-FACTORIAL HepG2 Assay for human Phenobarbital-responsive Enhancer Module (PBREM) (AID 2282955); details: HepG2 PBREM cis-reporter, Attagene multiplexed transcription; actives raise or lower the signal
Method in brief: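 Endogenous transcription factor activity was read from reporter transcripts in transiently transfected human HepG2 liver cells after 24 h dosing. RT-PCR products were fluorescently labelled, HpaI-cut and sized by capillary electrophoresis; activity fitted bidirectionally against DMSO baseline.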

SMILES: C=CC(=O)OCCN(CC)CC
- AC50 [1]: 44.3 µM (active)
- outcome [2]: inactive
- outcome [3]: inactive
- outcome [4]: inactive
- outcome [5]: inactive
- AC50 [6]: 152 µM (active)
- AC50 [7]: 62.9 µM (active)
- AC50 [8]: 58.9 µM (active)
- AC50 [9]: 66.9 µM (active)
- outcome [10]: inactive
- outcome [11]: inactive
- outcome [12]: inactive
- outcome [13]: inactive
- AC50 [14]: 61.8 µM (active)
- outcome [15]: inactive
- outcome [16]: inactive
- outcome [17]: inactive
- outcome [18]: inactive
- outcome [19]: inactive

SMILES: CCOCCOCC
- outcome [1]: inactive
- outcome [2]: inactive
- outcome [3]: inactive
- outcome [4]: inactive
- outcome [5]: inactive
- outcome [6]: inactive
- outcome [7]: inactive
- outcome [20]: inactive
- outcome [8]: inactive
- outcome [9]: inactive
- outcome [10]: inactive
- outcome [11]: inactive
- outcome [12]: inactive
- outcome [14]: inactive
- outcome [15]: inactive
- outcome [16]: inactive
- outcome [17]: inactive
- outcome [18]: inactive
- outcome [19]: inactive

SMILES: CCC(C)c1nccnc1OC (stereo not given)
- outcome [1]: inactive
- outcome [2]: inactive
- outcome [3]: inactive
- outcome [4]: inactive
- outcome [5]: inactive
- outcome [6]: inactive
- outcome [7]: inactive
- outcome [8]: inactive
- outcome [9]: inactive
- outcome [10]: inactive
- outcome [11]: inactive
- outcome [12]: inactive
- outcome [13]: inactive
- outcome [14]: inactive
- outcome [15]: inactive
- outcome [16]: inactive
- outcome [17]: inactive
- outcome [18]: inactive
- outcome [19]: inactive

SMILES: CCCCCCCCC1CCC(=O)O1 (stereo not given)
- outcome [1]: inactive
- outcome [2]: inactive
- outcome [3]: inactive
- outcome [4]: inactive
- outcome [6]: inactive
- outcome [7]: inactive
- outcome [20]: inactive
- outcome [8]: inactive
- outcome [9]: inactive
- outcome [10]: inactive
- outcome [11]: inactive
- outcome [12]: inactive
- outcome [14]: inactive
- outcome [15]: inactive
- outcome [16]: inactive
- outcome [17]: inactive
- outcome [18]: inactive
- outcome [19]: inactive

SMILES: O=C(O)C(=O)O
- outcome [1]: inactive
- outcome [2]: inactive
- outcome [3]: inactive
- outcome [4]: inactive
- outcome [6]: inactive
- outcome [7]: inactive
- outcome [20]: inactive
- outcome [8]: inactive
- outcome [9]: inactive
- outcome [13]: inactive
- outcome [14]: inactive
- outcome [15]: inactive
- outcome [16]: inactive
- outcome [17]: inactive
- outcome [18]: inactive
- outcome [19]: inactive

SMILES: COC1=CC(=O)C[C@@H](C)[C@]12Oc1c(Cl)c(OC)cc(OC)c1C2=O
- outcome [1]: inactive
- outcome [2]: inactive
- outcome [3]: inactive
- AC50 [4]: 26.6 µM (active)
- outcome [6]: inactive
- outcome [7]: inactive
- outcome [20]: inactive
- outcome [8]: inactive
- outcome [9]: inactive
- outcome [10]: inactive
- outcome [11]: inactive
- outcome [12]: inactive
- outcome [14]: inactive
- outcome [15]: inactive
- outcome [16]: inactive
- AC50 [17]: 20.4 µM (active)
- outcome [18]: inactive
- outcome [19]: inactive

SMILES: O=P(O)(O)CCC(F)(F)C(F)(F)C(F)(F)C(F)(F)C(F)(F)C(F)(F)C(F)(F)C(F)(F)F
- outcome [1]: inactive
- outcome [2]: inactive
- outcome [3]: inactive
- outcome [4]: inactive
- outcome [5]: inactive
- outcome [6]: inactive
- outcome [7]: inactive
- outcome [8]: inactive
- outcome [9]: inactive
- outcome [10]: inactive
- outcome [11]: inactive
- outcome [12]: inactive
- outcome [14]: inactive
- outcome [15]: inactive
- outcome [16]: inactive
- outcome [17]: inactive
- outcome [18]: inactive
- outcome [19]: inactive

SMILES: COc1cccc(O)c1
- outcome [1]: inactive
- outcome [2]: inactive
- outcome [3]: inactive
- outcome [4]: inactive
- outcome [5]: inactive
- outcome [6]: inactive
- outcome [7]: inactive
- outcome [8]: inactive
- outcome [9]: inactive
- outcome [11]: inactive
- outcome [12]: inactive
- outcome [13]: inactive
- outcome [14]: inactive
- outcome [15]: inactive
- outcome [16]: inactive
- outcome [17]: inactive
- outcome [18]: inactive
- outcome [19]: inactive
